# Results as given in PubChem BioAssay.
# Unmarked numbers belong to inactive results. Activity calls are given as the source filed them. No stated cut-off is given here; in the data, active means inhibition above about 36%; inactive means the rest.
# Test system: transactivating tegument protein VP16 (Human herpesvirus 1)
# Test: VP16 transactivation reporter inhibitors, counter-screen for SRC2 inhibitor project, cell-based, luminescence, single concentration (AID 652007)
# Conditions: cell-based VP16 transactivation luciferase reporter, at 8.9 µM, active compounds read high
row,SMILES,inhibition
1,CN(C)c1ccc(NC(=S)c2ccccn2)cc1,1.77%
2,O=C(O)c1cccc(CSc2nnc(COc3ccccc3)o2)c1,15.7%
3,COc1ccc(-c2cc(C(=O)O)c(C)o2)cc1OC,-74%
4,Cc1ccc(S(=O)(=O)N2[C@@H](c3ccc4c(c3)OCO4)C(C(=O)O)=C[C@H]2C(C)(C)C)cc1,-12.9%
5,CCn1nc(NC(=O)C(C)C)c2cc3cccc(C)c3nc21,3.87%
6,CC(C)(C)c1ccc(-c2n[nH]c(=S)n2C2CCCC2)cc1,1.72%
7,Oc1cc2ccccc2cc1-c1nnc2n1-c1ccccc1SC2,5.09%
8,COCCN(C(=O)CC1C(=O)NCCN1Cc1ccc(-c2ccccc2)cc1)C(C)C (stereo not given),-1.75%
9,CCC(=O)Nc1ccc(NC(=O)c2oc3ccccc3c2C)cc1,-12.3%
10,COc1ccc(CCNc2ncnc3cc(OC)c(OC)cc23)cc1OC,0.49%
11,CCC(NC(=O)CCc1c(C)c2cc3c4c(oc3cc2oc1=O)CCCC4)C(=O)O (stereo not given),38.3% (active)
12,C[C@@H]1C[C@H]2O[C@@H]2/C=C\C=C\C(=O)Cc2cc(O)cc(O)c2C(=O)O1,34.7%
13,N#CCCN(C(=O)COC(=O)C1CCN(S(=O)(=O)c2ccccc2C(F)(F)F)CC1)c1ccccc1,0.12%
14,O=C(C1=NN[C@@H]2C(=O)N(c3cccc(C(F)(F)F)c3)C(=O)[C@H]12)c1ccc2ccccc2n1,2.15%
15,[2H]C(CCOS(N)(=O)=O)c1ccc(C(C)(C)C)cc1 (stereo not given),13.7%
16,CC1CCCCC12NC(=O)N(CC(=O)Nc1ccc(OC(F)F)cc1)C2=O (stereo not given),-18.4%
17,Cn1nnnc1Sc1ncnc2scc(-c3ccc(C(F)(F)F)cc3)c12,35.2%
18,COc1ccc(CN=C(Nc2ccccc2)SC2CC(=O)NC2=O)cc1 (stereo not given),-5.45%
19,Cc1ccc(CS(=O)(=O)c2ncc(Cl)c(C(=O)Nc3ccc(OC(F)F)cc3)n2)cc1,76.9% (active)
20,COc1cc2[nH]c3c(=O)n4c(nc3c2cc1OC)SCCC4,-66.2%

row,SMILES,inhibition
1,O=C(CN1C(=O)NC2(CCCCCC2)C1=O)Nc1ccc(Br)cc1Br,-12.2%
2,CCC(C)Nc1nc(C)nc2c1oc1ccccc12 (stereo not given),2.3%
3,Cc1ccc(C)c(N2CCN(C(=O)c3ccc4c(c3)c(C)c(C)n4C)CC2)c1,-28.6%
4,O=C(CCl)N1c2ccccc2CCc2ccccc21,29.1%
5,CC1=CC(C)(C)N(S(=O)(=O)c2ccc(C)cc2)c2ccc(C)cc21,0.6%
6,O=C(Nc1nc2cc3c(cc2s1)OCCO3)c1ccco1,24.9%
7,Cn1cc(S(=O)(=O)Nc2ccc3c(c2)OCCO3)cn1,-16%
8,O=C(NC1CCCC1)C(c1ccccc1)n1c(CSCCOc2ccccc2)nc2ccccc21 (stereo not given),47.1% (active)
9,CC(C)(C)c1nn(-c2ccccc2)c2[nH]c(=O)c(CNc3ccc4c(c3)OCCO4)cc12,-7.89%
10,Cc1cc(C(=O)CN2C(=O)c3ccccc3S2(=O)=O)c(C)n1-c1ccccc1,-10.4%
11,CC(C)(C)c1ccccc1NC(=O)CN1C(=O)NC2(CCCC2)C1=O,-13.7%
12,Nc1ccc(Oc2ccc3c(c2)C(=O)N(CC2CCCO2)C3=O)cc1 (stereo not given),-45.6%
13,CN(Cc1ccccc1)C(=O)c1ccc(NC(=O)C2CCN(C(=O)OC(C)(C)C)CC2)cc1,15.8%
14,CN(C)c1ccc(CCc2ccc(N)cc2)cc1,12.3%
15,Nc1ccc(-c2cc3ccccc3c(=O)o2)cc1,-7.3%
16,Cc1nc([N+](=O)[O-])c(Sc2nc3ccc([N+](=O)[O-])cc3[nH]2)n1Cc1ccccc1,-6.71%
17,Cn1c(=O)c2c(ncn2CCOc2cccc(Br)c2)n(C)c1=O,2.33%
18,CC(C)(C)c1ccc(SCCc2ccncc2)cc1,-28.2%
19,N#CC1CCCc2c1[nH]c1ccc([N+](=O)[O-])cc21 (stereo not given),-27%
20,C=CCn1nc(C(=O)N2CCOCC2)cc1-c1sc(NC(=O)c2ccccc2)nc1C,-15.6%
